From ChEMBL document CHEMBL1201862, “PubChem BioAssay data set” (2004)
Hit rate of the full screen: of about 400,000 compounds, about 2,100 (0.53%) were called active. Another 14% or so got no clear call; they are omitted. The rule behind the calls is not given here. What follows is part of a selection rich in actives, with near analogues and random picks from the rest.

Molecular target: Ataxin-2 (Homo sapiens) (UniProt Q99700)
Experiment: qHTS for Inhibitors of ATXN expression.
Assay type: functional

Chain of Ataxin-2 (Homo sapiens) (Q99700 whole entry): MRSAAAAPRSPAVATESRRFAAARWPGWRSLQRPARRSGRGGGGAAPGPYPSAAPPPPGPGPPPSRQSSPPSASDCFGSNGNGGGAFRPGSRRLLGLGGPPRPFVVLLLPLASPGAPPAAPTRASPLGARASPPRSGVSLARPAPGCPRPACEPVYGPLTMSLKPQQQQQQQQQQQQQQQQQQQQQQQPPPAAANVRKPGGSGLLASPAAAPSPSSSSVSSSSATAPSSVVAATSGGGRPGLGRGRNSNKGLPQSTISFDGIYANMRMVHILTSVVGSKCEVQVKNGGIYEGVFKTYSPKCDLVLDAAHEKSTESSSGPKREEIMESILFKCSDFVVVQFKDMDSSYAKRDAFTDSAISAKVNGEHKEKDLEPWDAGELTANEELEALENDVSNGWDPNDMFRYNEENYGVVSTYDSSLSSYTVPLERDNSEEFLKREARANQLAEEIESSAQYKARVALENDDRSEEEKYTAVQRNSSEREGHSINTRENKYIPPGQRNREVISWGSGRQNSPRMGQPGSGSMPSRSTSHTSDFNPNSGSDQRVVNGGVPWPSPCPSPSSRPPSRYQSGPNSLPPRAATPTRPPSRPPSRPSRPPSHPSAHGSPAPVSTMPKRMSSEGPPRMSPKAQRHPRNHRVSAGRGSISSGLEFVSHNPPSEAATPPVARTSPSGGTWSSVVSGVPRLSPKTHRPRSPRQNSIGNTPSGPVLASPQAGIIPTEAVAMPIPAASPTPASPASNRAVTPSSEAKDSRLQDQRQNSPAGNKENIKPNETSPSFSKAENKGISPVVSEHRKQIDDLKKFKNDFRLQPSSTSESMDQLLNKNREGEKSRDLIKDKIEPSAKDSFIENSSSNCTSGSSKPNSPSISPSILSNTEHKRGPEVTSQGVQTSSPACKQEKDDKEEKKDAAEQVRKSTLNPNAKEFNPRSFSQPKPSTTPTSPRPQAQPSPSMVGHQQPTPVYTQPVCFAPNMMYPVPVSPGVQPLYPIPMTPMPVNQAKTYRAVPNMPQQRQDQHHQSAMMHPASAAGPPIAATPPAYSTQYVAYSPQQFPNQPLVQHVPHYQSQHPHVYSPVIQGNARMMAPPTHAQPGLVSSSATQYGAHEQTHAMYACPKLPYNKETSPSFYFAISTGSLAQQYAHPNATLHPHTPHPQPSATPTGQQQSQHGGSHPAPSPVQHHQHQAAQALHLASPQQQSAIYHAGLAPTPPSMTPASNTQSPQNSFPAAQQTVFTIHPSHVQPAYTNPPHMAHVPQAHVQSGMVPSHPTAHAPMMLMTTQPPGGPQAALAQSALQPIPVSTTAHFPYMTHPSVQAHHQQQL

Row | SMILES | Potency
1 | CC(C)N1CCc2c(sc(NC(=O)Cc3ccccc3)c2C#N)C1 | inactive
2 | CCCCCc1c(-c2ccc(OC)cc2)ncn1CCc1ccccc1OC | 31.6 µM (active)
3 | CCC1CCCCN1c1nc2c(C=O)c(C)nn2c2ccccc12 (configuration not stated) | inactive
4 | CCCCCC[n+]1ccccc1C=Cc1ccc(N(C)C)cc1 | 7.94 µM (active)
5 | CCCC/C=C1/CCC(CN(C)C)C1=O (configuration not stated) | 37.7 µM (active)
6 | C[C@H]1CN([C@@H](C)CO)C(=O)Cc2cc(NC(=O)C3CC3)ccc2O[C@H]1CN(C)Cc1ccc(Oc2ccccc2)cc1 | 25.1 µM (active)
7 | O=C1OCCN1C(=O)[C@H]1[C@H](c2ccc(Cl)cc2)C(c2cccc(Cl)c2)=NN1c1ccc(Br)cc1 | inactive
8 | COc1cccc(NC(=O)COC(=O)CCC(=O)c2cccs2)c1 | inactive
9 | CCc1nc2ccc(C(=O)Nc3ccc(Cl)c(Cl)c3)cn2c1N(C)Cc1ccc(OC)cc1 | 20 µM (active)
10 | COc1ccc(C2CC(c3ccccc3F)=NN2c2ccc(S(N)(=O)=O)cc2)cc1 (configuration not stated) | inactive
11 | CO/N=C(\Cn1ncc(N2CCOCC2)c(Br)c1=O)c1ccc(Cl)cc1 | inactive
12 | CNC(=O)/C(C#N)=C/c1c(N2CCN(c3cccc(Cl)c3)CC2)nc2c(C)cccn2c1=O | inactive
13 | N#Cc1cc2c(=O)n3ccccc3nc2n(-c2ccc(Cl)cc2)c1=O | inactive
14 | COC(=O)c1cscc1S(=O)(=O)Cc1ccccc1 | inactive
15 | Nc1c(C(=O)Nc2cccc(Cl)c2Cl)sc2nc(-c3cccnc3)ccc12 | inactive
16 | CCCn1nc(NC(=O)c2ccco2)c2cc3ccc(C)cc3nc21 | inactive
17 | N#Cc1cc2cc3ccccc3nc2n2c(=O)c3ccccc3nc12 | inactive
18 | COc1ccc(Cc2nnc(NC(=O)C3CC(=O)N(c4ccc(OC)cc4)C3)s2)cc1 (configuration not stated) | inactive
19 | CC(C)(C)N(CC#CCC(O)(c1ccccc1)c1ccccc1)CCO | inactive
20 | C=CCO/C(O)=C1\C(C)=NC(SCC(=O)Nc2nccs2)=C(C#N)C1c1ccc(Cl)cc1 (configuration not stated) | inactive
21 | COc1ccc(OCC(O)CNCCOc2ccccc2OC)c(C(C)(C)C)c1 (configuration not stated) | 20 µM (active)
22 | C=CC[C@@H](CC(=O)N(CCO)Cc1ccccc1)C(=O)N[C@H](COC(=O)[C@@H](CC=C)Cc1ccc(F)cc1)Cc1ccccc1 | 28.2 µM (active)
23 | COc1ccccc1NC(=O)c1sc2nc(C)c(C(=O)Nc3ccc(Cl)cc3)c(-c3ccc(Br)cc3)c2c1N | inactive
24 | CCCCCC(=O)N[C@@H](c1ccccc1)[C@@H](O)C(=O)O[C@H]1C[C@@]2(O)[C@@H](OC(=O)c3ccccc3)C3[C@](C)(C(=O)[C@H](OC(C)=O)C(=C1C)C2(C)C)[C@@H](O)C[C@H]1OC[C@@]31OC(C)=O (some centres not stated) | 6.31 µM (active)

Row | SMILES | Potency
25 | CC(C)(C)OC(=O)NCc1ccc(NC(=O)c2[nH]cnc2C(=O)N[C@@H](Cc2ccccc2)C(=O)OCc2ccccc2)cc1 | 35.5 µM (active)
26 | COc1ccc(-c2c(C)c3ccc(O)c(CN4CCOCC4)c3oc2=O)cc1 | inactive
27 | CNC(=O)/C(C#N)=C/c1ccc(-c2nc3ccccc3s2)o1 | inactive
28 | CCN(CC)c1ccc(/C=N\NC(=O)c2cccc3cc[nH]c23)cc1 | inactive
29 | O=C(N/N=C/c1cccc2cccnc12)[C@H]1C[C@@H]1c1ccccc1 | inactive
30 | Nc1nc2nc(-c3cccs3)cc(C(F)(F)F)n2n1 | inactive
31 | Nc1c(C(=O)N/N=C/c2ccccc2Cl)oc2nc(-c3ccccc3)cc(-c3ccco3)c12 | inactive
32 | N=c1c(S(=O)(=O)c2ccc(Cl)cc2)cc2c(=O)n3ccccc3nc2n1Cc1ccco1 | inactive
33 | O=C(CCCCC(=O)NN=Cc1ccc2c(c1)CCC2)NN=Cc1ccc2c(c1)CCC2 | inactive
34 | CCSc1ccccc1C(=O)Nc1nc(O)c2ccccc2n1 | inactive
35 | O=C(Nc1ccc(N2CCOCC2)c(S(=O)(=O)Nc2cc(Cl)ccc2Cl)c1)c1cccnc1 | inactive
36 | Cc1ccccc1C(=O)NCCCNC(=O)c1ccco1 | inactive
37 | CC(C)OC(=O)c1cc(NC(=S)Nc2ccc([N+](=O)[O-])cc2)cc(C(=O)OC(C)C)c1 | 44.7 µM (active)
38 | O=c1ccc2cc3c4c(c2o1)CCCN4CCC3 | inactive
39 | O=C(/C=C/c1cc(Br)ccc1O)c1ccco1 | 39.8 µM (active)
40 | CC(OC(=O)c1ccc([N+](=O)[O-])s1)C(=O)NC1CCCCC1C (configuration not stated) | inactive
41 | COC(c1ccccc1)c1nnc(CCC(=O)NCCc2ccc(Cl)cc2)o1 (configuration not stated) | inactive
42 | O=C(CC1C(=O)NCCN1C(=O)Nc1ccccc1)Nc1ccc(F)cc1 (configuration not stated) | inactive
43 | CCOc1ccc(N2C(=O)/C(=C/Nc3ccnn3Cc3ccncc3)c3ccccc3C2=O)cc1 | inactive
44 | CC1(c2ccccc2)NC(=O)N(CC(=O)NCc2cccc(Cl)c2)C1=O (configuration not stated) | inactive
45 | O=c1nc2n(-c3ccccc3F)c3ccccc3cc-2c(=O)[nH]1 | inactive
46 | COc1ccc(Nc2ncc(F)c(N3CCOCC3)n2)cc1 | inactive
47 | C=CCN1C(=O)c2cccc3c(N4CCCCC4)ccc(c23)C1=O | inactive
48 | CCOC(=O)c1ccc(NC(=O)CC2Nc3ccccc3NC2=O)cc1 (configuration not stated) | inactive

Row | SMILES | Potency
49 | Cc1cc(NC(=O)CNCC(c2ccccc2)N(C)C)c([N+](=O)[O-])cc1C (configuration not stated) | inactive
50 | CCn1c2ccccc2c2nc3cc(C(=O)O)ccc3nc21 | inactive
51 | C(=N\Nc1nc(-c2cccnc2)nc2ccccc12)/c1ccccc1 | inactive
52 | O=S(=O)(c1ccc(S)nc1)N1CCCCC1 | inactive
53 | O=C(Cc1ccc(NC2=NC3CS(=O)(=O)CC3S2)cc1)N1CCN(c2ccc(F)cc2)CC1 (configuration not stated) | inactive
54 | CC1(C)C([N+](=O)[O-])C(c2ccc(F)cc2)NC(c2ccc(F)cc2)C1[N+](=O)[O-] (configuration not stated) | inactive
55 | CC(=O)Nc1ccc2c3c(cccc13)C(=O)N(c1ccccc1)C2=O | inactive
56 | COc1ccc(-c2c3c(nc4sc(C(=O)Nc5ccccc5)c(N)c24)CCC3)cc1 | inactive
57 | COc1ccc(CC(=O)Nc2cccc(-c3nnc(-c4ccccc4)o3)c2)cc1OC | 10 µM (active)
58 | CCOC(=O)Nc1ccc2c(c1)C(=NNC(N)=S)c1ccccc1-2 | 31.6 µM (active)
59 | Cc1ccc(NC(=S)NCc2ccccc2)cc1C | inactive
60 | c1ccc(-c2cn3nc(-c4ccccc4)c(-c4ccccc4)nc3n2)cc1 | inactive
61 | C[N+](C)(C)CCC(=O)N1C/C(=C/c2ccccc2)C(=O)/C(=C\c2ccccc2)C1 | 8.44 µM (active)
62 | Brc1ccc2nc(-c3cccs3)c(NCC3CCCO3)n2c1 (configuration not stated) | inactive
63 | Cc1ccc(C(=O)NCCC(C)C)cc1NC(=O)c1nsc2ccccc12 | 25.1 µM (active)
64 | Cc1c(CN2CCC(CO)(Cc3cccc(C(F)(F)F)c3)CC2)c2ccccc2n1C | 39.8 µM (active)
65 | O=C(NCc1cccnc1)/C(=C\c1ccc(-c2ccc(Cl)c(Cl)c2)o1)S(=O)(=O)c1ccccc1 | 22.4 µM (active)
66 | Cc1ccc(-n2nnc3c(=O)n(CC(=O)N4CCOCC4)cnc32)cc1 | inactive
67 | CCOC(=O)NC(=O)/C(=C/Nc1ccc(Cl)c(Cl)c1Cl)C(C)=O | inactive
68 | O=C(NCCCNC(=O)c1cnccn1)c1ccc(Br)cc1 | inactive
69 | O=C(c1ccc(Cl)cc1)n1cnc2ccccc21 | inactive
70 | CC(=NNc1nc2ccccc2s1)c1ccncn1 | 10 µM (active)
71 | Cc1c(CCOC(=O)C2C3CC4CC(C3)CC2C4)sc[n+]1CC(=O)c1ccc(Br)cc1 (configuration not stated) | 20 µM (active)
72 | O=C1CSC(N/N=C/c2ccncc2)=N1 | inactive
